# Results as given in the supplement of paper PMC8728848.
# This is one part of a sample in which the strongest signals are shown more often than they occur.
# B1: Blon2468mut (Bifidobacterium longum) (protein)
# chain: MTFIKQMMPRYVASMTAGIVAAAMAATCAFAPVANADAVSPTQETIQSTGRHFMVYYRAWRDVTMKGVNTDLPDDNWISMYDIPYGVDVVNIFSYVPSGQEEQAQPFYDKLKSDYAPYLHSRGIKLVRGIDYTGVAVNGFRTFMKEQNKTESEATEADYDAYAKQVIDKYMISVGLDGLDIDMQAHPNDADVKISDNVIRALSKHIGPKSAKPDTTMFLYDTNGSYLNPFKNVAECFDYVAYQQYGSSSDRTARAAADYQPYIGNEFVPGLTFPEEGDMNNRWYDATEPYEESHFYQVASYVREHNLGGMFVYALDRDGRNYDEDLRRIVPSNLLWTKTAIAESEGMALDTAKTAANHYLDRMSLRQVIDDNAASADKARDMVGKAANLYETNKAVLGGDYGEGFSNTYDPTLEAGLLGIDISVLQQQIDKSSEIIGADTAESDAKTALRMARDAAIDGLTGKIYTADQVSAWSQALKAALDATVPVPTPDSTDQNGNRDKVTNHKVQGQPKQLSATGISTDIIVAVGVTLAIAGVALSLSRKLS
# Assays:
# Test in all cases: glycan array binding signal (z-score within array); higher = stronger binding
# Settings in all cases: glycan notation: IUPAC condensed, linker removed
# Glc(b1-6)Glc = target: Glc(b1-6)Glc
# Procedure, shortened: (§1)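 The binding signal is a Z-score computed within each array and averaged over linkers. Arrays of the same protein sequence at different concentrations or buffers were also averaged together. Data originate from 3228 arrays in the Consortium for Functional Glycomics database, kept only where the protein sequence was available.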
# [1] = target: GlcNAc(b1-2)Man(a1-3)[GlcNAc(b1-2)Man(a1-6)]Man(b1-4)GlcNAc(b1-4)GlcNAc
# Procedure, shortened: as §1
# [2] = target: GlcNAc(b1-2)[GlcNAc(b1-4)]Man(a1-3)[GlcNAc(b1-4)][GlcNAc(b1-2)[GlcNAc(b1-6)]Man(a1-6)]Man(b1-4)GlcNAc(b1-4)GlcNAc
# Procedure, shortened: as §1
# [3] = target: GlcNAc(b1-3)Gal(b1-4)GlcNAc(b1-3)Gal(b1-4)GlcNAc(b1-3)GalNAc
# Procedure, shortened: as §1
# GlcNAc(b1-6)GalNAc = target: GlcNAc(b1-6)GalNAc
# Procedure, shortened: as §1
# [4] = target: Man(a1-2)Man(a1-2)Man(a1-6)[Man(a1-3)]Man
# Procedure, shortened: as §1
# [5] = target: Man(a1-2)Man(a1-3)[Man(a1-6)]Man(a1-6)[Man(a1-2)Man(a1-3)]Man(b1-4)GlcNAc(b1-4)GlcNAc
# Procedure, shortened: as §1
# Man(a1-3)[Man(a1-6)]Man = target: Man(a1-3)[Man(a1-6)]Man
# Procedure, shortened: as §1
# [6] = target: Man(a1-3)[Man(a1-6)]Man(a1-6)[Man(a1-3)]Man
# Procedure, shortened: as §1
# [7] = target: Man(a1-3)[Man(a1-6)]Man(b1-4)GlcNAc(b1-4)GlcNAc
# Procedure, shortened: as §1
# [8] = target: Man(a1-3)[Man(a1-6)]Man(b1-4)GlcNAc(b1-4)[Fuc(a1-6)]GlcNAc
# Procedure, shortened: as §1
# Man(b1-4)GlcNAc = target: Man(b1-4)GlcNAc
# Procedure, shortened: as §1
# MurNAc(b1-4)GlcNAc = target: MurNAc(b1-4)GlcNAc
# Procedure, shortened: as §1
# [9] = target: Neu5Ac(a2-3)Gal(b1-3)GalNAc6S
# Procedure, shortened: as §1
# [10] = target: Neu5Ac(a2-3)Gal(b1-3)[Fuc(a1-4)]GlcNAc(b1-3)Gal(b1-4)[Fuc(a1-3)]GlcNAc
# Procedure, shortened: as §1
# [11] = target: Neu5Ac(a2-3)Gal(b1-4)GlcNAc(b1-2)Man(a1-3)[GlcNAc(b1-4)][Neu5Ac(a2-3)Gal(b1-4)GlcNAc(b1-2)Man(a1-6)]Man(b1-4)GlcNAc(b1-4)GlcNAc
# Procedure, shortened: as §1
# [12] = target: Neu5Ac(a2-3)Gal(b1-4)GlcNAc(b1-3)Gal
# Procedure, shortened: as §1
# [13] = target: Neu5Ac(a2-3)Gal(b1-4)GlcNAc(b1-3)Gal(b1-4)GlcNAc(b1-3)Gal(b1-4)GlcNAc
# Procedure, shortened: as §1
# [14] = target: Neu5Ac(a2-3)Gal(b1-4)GlcNAc(b1-3)Gal(b1-4)GlcNAc(b1-3)Gal(b1-4)GlcNAc(b1-2)Man(a1-3)[Neu5Ac(a2-3)Gal(b1-4)GlcNAc(b1-3)Gal(b1-4)GlcNAc(b1-3)Gal(b1-4)GlcNAc(b1-2)Man(a1-6)]GalNAc
# Procedure, shortened: as §1
# [15] = target: Neu5Ac(a2-3)Gal(b1-4)GlcNAc(b1-3)Gal(b1-4)[Fuc(a1-3)]GlcNAc
# Procedure, shortened: as §1
# [16] = target: Neu5Ac(a2-6)Gal(b1-4)GlcNAc(b1-2)Man(a1-3)[Neu5Ac(a2-3)Gal(b1-4)GlcNAc(b1-2)Man(a1-6)]Man(b1-4)GlcNAc(b1-4)GlcNAc
# Procedure, shortened: as §1
# [17] = target: Neu5Ac(a2-6)Gal(b1-4)GlcNAc(b1-2)Man(a1-3)[Neu5Ac(a2-6)Gal(b1-4)GlcNAc(b1-2)Man(a1-6)]Man(b1-4)GlcNAc(b1-4)[Fuc(a1-6)]GlcNAc
# Procedure, shortened: as §1
# [18] = target: Neu5Ac(a2-6)Gal(b1-4)GlcNAc(b1-2)Man(a1-6)Man(b1-4)GlcNAc(b1-4)GlcNAc
# Procedure, shortened: as §1
# [19] = target: Neu5Ac(a2-6)Gal(b1-4)GlcNAc(b1-3)Gal(b1-4)[Fuc(a1-3)]GlcNAc(b1-3)Gal(b1-4)[Fuc(a1-3)]GlcNAc
# Procedure, shortened: as §1
# Neu5Ac(a2-8)Neu5Ac = target: Neu5Ac(a2-8)Neu5Ac
# Procedure, shortened: as §1
# [20] = target: Neu5Ac(a2-8)Neu5Ac(a2-3)Gal(b1-4)GlcNAc
# Procedure, shortened: as §1
binder,measurement,setting,value
B1,glycan array binding signal (z-score),Glc(b1-6)Glc,-0.029
same,glycan array binding signal (z-score),[1],-0.069
same,glycan array binding signal (z-score),[2],-0.091
same,glycan array binding signal (z-score),[3],-0.065
same,glycan array binding signal (z-score),GlcNAc(b1-6)GalNAc,-0.094
same,glycan array binding signal (z-score),[4],-0.034
same,glycan array binding signal (z-score),[5],-0.083
same,glycan array binding signal (z-score),Man(a1-3)[Man(a1-6)]Man,-0.056
same,glycan array binding signal (z-score),[6],0.323
same,glycan array binding signal (z-score),[7],6.11
same,glycan array binding signal (z-score),[8],22.6
same,glycan array binding signal (z-score),Man(b1-4)GlcNAc,-0.072
same,glycan array binding signal (z-score),MurNAc(b1-4)GlcNAc,-0.087
same,glycan array binding signal (z-score),[9],-0.077
same,glycan array binding signal (z-score),[10],0.065
same,glycan array binding signal (z-score),[11],-0.063
same,glycan array binding signal (z-score),[12],-0.065
same,glycan array binding signal (z-score),[13],-0.05
same,glycan array binding signal (z-score),[14],-0.005
same,glycan array binding signal (z-score),[15],-0.04
same,glycan array binding signal (z-score),[16],0.012
same,glycan array binding signal (z-score),[17],-0.077
same,glycan array binding signal (z-score),[18],-0.076
same,glycan array binding signal (z-score),[19],-0.078
same,glycan array binding signal (z-score),Neu5Ac(a2-8)Neu5Ac,-0.066
same,glycan array binding signal (z-score),[20],-0.079
